From the supplement of paper PMC7380943
± gives the standard deviation of the averaged measurements.

How the values were obtained:
[1] = system: CLZ3 (HCA2 human fibroblast dual HR-NHEJ reporter); assay: NHEJ repair efficiency (GFP+ cells) relative to control (log10 fold); higher = more non-homologous end joining; details: 5 µM; doxycycline 0.5 ug/mL
[2] = system: CLZ3 (HCA2 human fibroblast dual HR-NHEJ reporter); assay: HR repair efficiency (tdTomato+ cells) relative to control (log10 fold); higher = more homologous recombination; details: 5 µM; doxycycline 0.5 ug/mL
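Wherever HR repair efficiency (tdTomato+ cells) relative to control is given: compound given one day before doxycycline, which switches on I-SceI endonuclease expression to create double-strand breaks within the integrated reporter.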
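Wherever NHEJ repair efficiency (GFP+ cells) relative to control is given: compound given one day ahead of doxycycline, which switches on I-SceI endonuclease to cut the chromosomally integrated reporter and create DSBs.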

CC(C)(O)CCc1c(O)cc(O)c2c(=O)c(O)c(-c3ccc(O)cc3)oc12 [Noricaritin]
NHEJ repair efficiency (log10) [1]: -0.112 | HR repair efficiency (log10) [2]: -0.128

CC(C)=CCC/C(C)=C/C=C/C(C)=C/C=C/C(C)=C/C=C/C=C(C)/C=C/C=C(C)/C=C/C=C(\C)CCC=C(C)C [Lycopene]
NHEJ repair efficiency (log10) [1]: -0.109 | HR repair efficiency (log10) [2]: 0.0372

OC[C@H]1O[C@@H](Oc2cc3c(O)cc(O)cc3[o+]c2-c2ccc(O)c(O)c2)[C@H](O)[C@@H](O)[C@@H]1O [Cyanidin3-o-glucoside]
NHEJ repair efficiency (log10) [1]: -0.035 | HR repair efficiency (log10) [2]: 0.142

O=c1c(O)c(-c2ccc(O)c(O)c2)oc2cc(O)cc(O)c12 [Quercetin]
NHEJ repair efficiency (log10) [1]: -0.047 | HR repair efficiency (log10) [2]: 0.086

OCC1=C[C@@H](O)[C@@H]2C=CO[C@@H](O[C@@H]3O[C@H](CO)[C@@H](O)[C@H](O)[C@H]3O)[C@H]12 [Aucubin]
NHEJ repair efficiency (log10) [1]: 0.0297 | HR repair efficiency (log10) [2]: 0.121

COc1c(O)cc2occ(-c3ccc(O)cc3)c(=O)c2c1O [Tectorigenin]
NHEJ repair efficiency (log10) [1]: -0.0657 | HR repair efficiency (log10) [2]: -0.129

CC1(C)CC[C@]2(C(=O)O)CCC3=C([C@@H](CCl)C[C@@H]4[C@@]5(C)C[C@H](O)[C@H](O)[C@@](C)(C(=O)O)[C@@H]5CC[C@@]34C)[C@@H]2C1 [Senegenin]
NHEJ repair efficiency (log10) [1]: -0.0514 | HR repair efficiency (log10) [2]: -0.031

O=c1c(-c2ccc(O)c(O)c2)coc2c([C@@H]3O[C@H](CO)[C@@H](O)[C@H](O)[C@H]3O)c(O)ccc12 [3-Hydroxy Puerarin]
NHEJ repair efficiency (log10) [1]: -0.187 | HR repair efficiency (log10) [2]: -0.112

COc1cc(O)c2c(=O)c3c(O[C@@H]4O[C@H](CO)[C@@H](O)[C@H](O)[C@H]4O)ccc(O)c3oc2c1 [Swertianolin]
NHEJ repair efficiency (log10) [1]: 0.00276 | HR repair efficiency (log10) [2]: 0.201

OCc1ccc(O[C@@H]2O[C@H](CO)[C@@H](O)[C@H](O)[C@H]2O)cc1 [Gastrodin]
NHEJ repair efficiency (log10) [1]: 0.113 | HR repair efficiency (log10) [2]: 0.307

O=c1c(O)c(-c2ccc(O)cc2O)oc2cc(O)cc(O)c12 [Morin]
NHEJ repair efficiency (log10) [1]: 0.0612 | HR repair efficiency (log10) [2]: 0.0351

CC(=O)OCC1=C[C@@H]2OC(=O)C3=CO[C@@H](O[C@@H]4O[C@H](CO)[C@@H](O)[C@H](O)[C@H]4O)[C@H]1[C@@H]32 [Asperuloside]
NHEJ repair efficiency (log10) [1]: 0.0752 | HR repair efficiency (log10) [2]: 0.1

O=C(C=Cc1ccc(O)c(O)c1)O[C@H]1[C@H](O)C[C@](O)(C(=O)O)C[C@H]1OC(=O)C=Cc1ccc(O)c(O)c1 [Isochlorogenic Acid C (4,5-Di-O-Caffeoylquinic Acid)]
NHEJ repair efficiency (log10) [1]: 0.021 | HR repair efficiency (log10) [2]: -0.0644

C=C(CCC=C(C)C)[C@H]1CC[C@]2(C)[C@@H]1[C@H](O)C[C@@H]1[C@@]3(C)CC[C@H](O)C(C)(C)[C@@H]3[C@@H](O[C@@H]3O[C@H](CO)[C@@H](O)[C@H](O)[C@H]3O)C[C@]12C [Ginsenoside Rk3]
NHEJ repair efficiency (log10) [1]: 0.000935 | HR repair efficiency (log10) [2]: 0.0532

COc1ccc(C2OCC3C(c4cc(OC)c(OC)c(OC)c4)OCC23)cc1OC (stereo not given) [Magnolin]
NHEJ repair efficiency (log10) [1]: -0.0599 | HR repair efficiency (log10) [2]: -0.00542

CC(C)=CCOc1c2ccoc2cc2oc(=O)ccc12 [Isoimperatorin]
NHEJ repair efficiency (log10) [1]: -0.032 ± 0.014 | HR repair efficiency (log10) [2]: 0.0188 ± 0.0059

COc1ccccc1 [Anisole]
NHEJ repair efficiency (log10) [1]: 0.105 | HR repair efficiency (log10) [2]: 0.043

COc1cc(-c2cc(=O)c3c(O)c(OC)c(O)cc3o2)ccc1O [Jaceosidin]
NHEJ repair efficiency (log10) [1]: -0.028 | HR repair efficiency (log10) [2]: -0.105

C/C=C/c1cc(OC)c2c(c1)[C@H](C)[C@@H](c1ccc3c(c1)OCO3)O2 [Licarin B]
NHEJ repair efficiency (log10) [1]: 0.0776 | HR repair efficiency (log10) [2]: 0.192

O=C(/C=C/c1ccc(O)c(O)c1)O[C@@H]1[C@H](O)C[C@@](O)(C(=O)O)C[C@H]1OC(=O)/C=C/c1ccc(O)c(O)c1 [Isochlorogenic acid B]
NHEJ repair efficiency (log10) [1]: 0.142 | HR repair efficiency (log10) [2]: 0.105

C[C@@H]1O[C@@H](O[C@@H]2[C@H](O)[C@@H](O)[C@H](O[C@H]3CC[C@@]4(C)C(CC[C@]5(C)C4C=C[C@]46OC[C@@]7(CCC(C)(C)CC74)[C@@H](O)C[C@]65C)C3(C)C)O[C@@H]2CO[C@@H]2O[C@H](CO)[C@@H](O)[C@H](O)[C@H]2O)[C@H](O)[C@H](O)[C@H]1O (stereo not given in full) [Saikosaponin c]
NHEJ repair efficiency (log10) [1]: -0.0431 | HR repair efficiency (log10) [2]: -0.104

C=C(C(=O)O)[C@@H]1CC[C@@H](C)[C@@H]2CCC(C)=C[C@@H]21 [Artemisinic acid]
NHEJ repair efficiency (log10) [1]: 0.0135 | HR repair efficiency (log10) [2]: 0.116

COC(=O)C1=CO[C@@H](O[C@@H]2O[C@H](CO[C@@H]3O[C@H](CO)[C@@H](O)[C@H](O)[C@H]3O)[C@@H](O)[C@H](O)[C@H]2O)[C@@H]2C(CO)=CC[C@H]12 [Genipin 1-Gentiobioside]
NHEJ repair efficiency (log10) [1]: 0.0417 | HR repair efficiency (log10) [2]: 0.0278

CO[C@]1(CC[C@H](C)CO[C@@H]2O[C@H](CO)[C@@H](O)[C@H](O)[C@H]2O)O[C@H]2C[C@H]3[C@@H]4CC[C@@H]5C[C@@H](O[C@@H]6O[C@H](CO)[C@H](O)[C@H](O)[C@H]6O[C@@H]6O[C@H](CO)[C@@H](O)[C@H](O)[C@H]6O)CC[C@]5(C)[C@H]4CC[C@]3(C)[C@H]2[C@@H]1C [Anemarsaponin E]
NHEJ repair efficiency (log10) [1]: 0.0103 | HR repair efficiency (log10) [2]: -0.0664

CO[C@H]1O[C@@H]2O[C@@]3(C)CC[C@H]4[C@H](C)CC[C@@H]([C@H]1C)[C@@]24OO3 [Artemether]
NHEJ repair efficiency (log10) [1]: 0.125 | HR repair efficiency (log10) [2]: 0.186

CC1OC(OC2C(C)OC(OC(=O)C34CCC(C)(C)CC3C3=CCC5C6(C)CCC(OC7OC(C(=O)O)C(OC8OC(CO)C(OC9OC(CO)C(O)C(O)C9O)C(O)C8O)C(OC8OCC(O)C(O)C8O)C7O)C(C)(C=O)C6CCC5(C)C3(C)CC4)C(OC3OCC(O)C(O)C3OC3OCC(O)C(O)C3O)C2O)C(O)C(OC2OCC(O)C(O)C2O)C1O (stereo not given) [Gypenoside]
NHEJ repair efficiency (log10) [1]: 0.0642 | HR repair efficiency (log10) [2]: 0.115

CC[C@@H]1[C@H]2CCCCN3[C@H]2[C@H](C[C@H]3[C@@H]2C[C@H](C)C(=O)O2)[C@@H]2[C@H]1OC(=O)[C@H]2C [Tuberostemonine]
NHEJ repair efficiency (log10) [1]: 0.233 | HR repair efficiency (log10) [2]: -0.0247

COc1ccc(CCC(=O)c2c(O)cc(OC3OC(CO)C(O)C(O)C3OC3OC(C)C(O)C(O)C3O)cc2O)cc1O (stereo not given) [Neosperidin Dihydrochalcone]
NHEJ repair efficiency (log10) [1]: -0.0639 | HR repair efficiency (log10) [2]: 0.0209

NCCCC(=O)O [γ-Aminobutyric Acid]
NHEJ repair efficiency (log10) [1]: -0.0944 | HR repair efficiency (log10) [2]: 0.0562

O=c1c(O)c(-c2cc(O)c(O)c(O)c2)oc2cc(O)cc(O)c12 [Myricetin]
NHEJ repair efficiency (log10) [1]: 0.0547 | HR repair efficiency (log10) [2]: 0.02

C[C@@H]1O[C@@H](O[C@H]2[C@H](O[C@H]3CC[C@@]4(C)[C@@H](CC[C@]5(C)[C@@H]4CC=C4[C@@H]6CC(C)(C)CC[C@]6(C(=O)O[C@@H]6O[C@H](CO[C@@H]7O[C@H](CO)[C@@H](O)[C@H](O)[C@H]7O)[C@@H](O)[C@H](O)[C@H]6O)CC[C@]45C)[C@]3(C)CO)OC[C@H](O)[C@@H]2O)[C@H](O)[C@H](O[C@@H]2O[C@H](CO)[C@@H](O)[C@H](O)[C@H]2O)[C@H]1O [Macranthoidin A]
NHEJ repair efficiency (log10) [1]: -0.155 | HR repair efficiency (log10) [2]: 0.0324

CC1=C[C@]2(O)O[C@@]3(CC2=C(C)C)[C@@H](C)CC[C@@H]13 [Curcumenol]
NHEJ repair efficiency (log10) [1]: 0.129 | HR repair efficiency (log10) [2]: 0.132

C[C@H]1CC[C@@]2(OC1)O[C@H]1C[C@H]3[C@@H]4CC[C@@H]5C[C@@H](O)CC[C@]5(C)[C@H]4CC[C@]3(C)[C@H]1[C@@H]2C [Sarsasapogenin]
NHEJ repair efficiency (log10) [1]: -0.068 | HR repair efficiency (log10) [2]: 0.0364

C=CC1=C(C)/C(=C/c2[nH]c(Cc3[nH]c(/C=C4\NC(=O)C(C)=C4C=C)c(C)c3CCC(=O)O)c(CCC(=O)O)c2C)NC1=O [Bilirubin]
NHEJ repair efficiency (log10) [1]: -0.0874 | HR repair efficiency (log10) [2]: -0.0828

COc1cc2c(cc1OC)[C@@H]1Cc3ccc(OC)c(OC)c3CN1CC2 [Tetrahydropalmatine]
NHEJ repair efficiency (log10) [1]: -0.0787 | HR repair efficiency (log10) [2]: 0.0375

C[C@@]12C[C@@]3(O)O[C@@H](O1)[C@]1(COC(=O)c4ccc(O)cc4)[C@@H]3C[C@]12O[C@@H]1O[C@H](CO)[C@@H](O)[C@H](O)[C@H]1O [Oxypaeoniflorin]
NHEJ repair efficiency (log10) [1]: 0.00873 | HR repair efficiency (log10) [2]: 0.0237

COc1cc(C2Oc3cc([C@H]4Oc5cc(O)cc(O)c5C(=O)[C@@H]4O)ccc3OC2CO)ccc1O (stereo not given in full) [Silybin (Silymarin)]
NHEJ repair efficiency (log10) [1]: 0.131 | HR repair efficiency (log10) [2]: 0.183

O=C(C=Cc1ccc(O)c(O)c1)O[C@@H]1C[C@@](O)(C(=O)O)C[C@@H](O)[C@@H]1O [5-Caffeoylquinic Acid]
NHEJ repair efficiency (log10) [1]: -0.0761 | HR repair efficiency (log10) [2]: -0.0365

COc1cc(OC)c2ccc(=O)oc2c1 [Citropten]
NHEJ repair efficiency (log10) [1]: 0.137 | HR repair efficiency (log10) [2]: 0.0946

CC1(C)[C@@H](O[C@H]2O[C@H](C(=O)O)[C@@H](O)[C@H](O)[C@H]2O[C@@H]2O[C@H](C(=O)O)[C@@H](O)[C@H](O)[C@H]2O)CC[C@]2(C)[C@H]3C(=O)C=C4[C@@H]5C[C@@](C)(C(=O)O)CC[C@]5(C)CC[C@@]4(C)[C@]3(C)CC[C@@H]12 [Glycyrrhizic acid]
NHEJ repair efficiency (log10) [1]: 0.142 | HR repair efficiency (log10) [2]: -0.0143

C[C@H]1O[C@H](OC[C@H]2O[C@@H](Oc3c(-c4ccc(O)cc4)oc4cc(O)cc(O)c4c3=O)[C@H](O)[C@@H](O)[C@@H]2O)[C@@H](O)[C@@H](O)[C@@H]1O [Kaempferol-3-O-Rutinoside]
NHEJ repair efficiency (log10) [1]: 0.0149 | HR repair efficiency (log10) [2]: -0.078

C=C(C)[C@@H]1CC[C@]2(C(=O)O)CC[C@]3(C)[C@H](CC[C@@H]4[C@@]5(C)CC[C@H](O[C@@H]6OC[C@H](O)[C@H](O)[C@H]6O[C@@H]6O[C@@H](C)[C@H](O)[C@@H](O)[C@H]6O)[C@@](C)(CO)[C@@H]5CC[C@]43C)[C@@H]12 [Anemoside A3]
NHEJ repair efficiency (log10) [1]: 0.0688 | HR repair efficiency (log10) [2]: 0.0291

COc1ccc([C@@H]2CC(=O)c3c(O)cc(O[C@@H]4O[C@H](CO)[C@@H](O)[C@H](O)[C@H]4O[C@@H]4O[C@@H](C)[C@H](O)[C@@H](O)[C@H]4O)cc3O2)cc1O [Neohesperidin]
NHEJ repair efficiency (log10) [1]: -0.0783 | HR repair efficiency (log10) [2]: -0.11

C=CCc1ccc(O)c(-c2cc(CC=C)ccc2O)c1 [Magnolol]
NHEJ repair efficiency (log10) [1]: 0.0133 | HR repair efficiency (log10) [2]: 0.105

OC[C@H]1O[C@@H](O[C@@H]2OC=C[C@H]3[C@H](O)[C@@H]4O[C@]4(CO)[C@@H]23)[C@H](O)[C@@H](O)[C@@H]1O [Catalpol]
NHEJ repair efficiency (log10) [1]: 0.0212 | HR repair efficiency (log10) [2]: 0.00259
